Experimental data published in ChEMBL document CHEMBL3433997, “St. Jude Leishmania screening dataset” (2016).

Columns and labels:
Assay type in all cases: functional
[1] = target: Solute carrier family 2, facilitated glucose transporter member 1 (Homo sapiens) (UniProt P11166); assay: ST_JUDE_LEISH: Cytotoxicity at 2uM final concentration against transgenic Leishmania Mexicana promastigotes LmGLUT1 that are glucose transport deficient and complemented with the human glucose transporter GLUT1. Activity is measured by DNA content using SYBR green in vitro
[2] = target: Hexose transporter 1 (Plasmodium falciparum) (UniProt O97467); assay: ST_JUDE_LEISH: Cytotoxicity at 2uM final concentration against transgenic Leishmania Mexicana promastigotes LmPfHT that are glucose transport deficient and complemented with the Plasmodium falciparum hexose transporter. Activity is measured by DNA content using SYBR green in vitro
[3] = target: Glucose transporter (Leishmania mexicana) (UniProt O61059); assay: ST_JUDE_LEISH: Cytotoxicity at 2uM final concentration against transgenic Leishmania Mexicana promastigotes LmGT2 that are glucose transport deficient and complemented with the L. Mexicana glucose transporter 2. Activity is measured by DNA content using SYBR green in vitro

Sequence of Solute carrier family 2, facilitated glucose transporter member 1 (Homo sapiens) (P11166 whole entry): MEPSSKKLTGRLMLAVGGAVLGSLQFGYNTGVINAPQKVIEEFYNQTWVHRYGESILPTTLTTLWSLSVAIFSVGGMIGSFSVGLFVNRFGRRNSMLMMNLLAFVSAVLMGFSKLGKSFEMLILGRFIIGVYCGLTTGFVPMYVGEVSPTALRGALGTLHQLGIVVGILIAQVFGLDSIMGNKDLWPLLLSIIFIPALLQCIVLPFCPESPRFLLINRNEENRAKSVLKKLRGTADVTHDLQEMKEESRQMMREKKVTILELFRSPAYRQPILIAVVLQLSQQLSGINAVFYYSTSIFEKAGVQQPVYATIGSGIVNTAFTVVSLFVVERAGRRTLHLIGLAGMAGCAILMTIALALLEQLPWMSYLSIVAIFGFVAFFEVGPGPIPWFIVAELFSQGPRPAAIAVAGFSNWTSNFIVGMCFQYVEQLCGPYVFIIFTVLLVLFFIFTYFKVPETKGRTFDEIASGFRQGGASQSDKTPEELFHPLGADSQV

Compound | inhibition [1] | inhibition [2] | inhibition [3]
CCCNC[C@@H](O)[C@H](Cc1ccccc1)NC(=O)c1cc2c3c(c1)c(CC)cn3CCS(=O)(=O)N2C | -2.56% | 0.74% | 0.44%
O=C(/C=C/c1cccc(Cl)c1)Nc1ccc2nc(CN3CCCC3)ccc2c1 | 3.42% | 5.45% | 3.23%
Cc1cccc2nc(-c3ccc(-c4cccc(NC(=O)Nc5ccc6c(c5)OCO6)c4)cc3)[nH]c12 | 2.61% | 4.13% | 3.3%
Cc1cccc2nc(-c3cccc(-c4cccc(NC(=O)c5cnccc5C(F)(F)F)c4)c3)[nH]c12 | 3.64% | 0.6% | -3.32%
COc1cccc(CCc2nc3c(N4CCC(Cc5ccccc5)CC4)cccc3n2CC2CNCCO2)c1 (centres undefined) | 9.36% | 9.47% | 8.5%
CC(=O)Nc1ccc2[nH]cc(C3CCN(CCC4CCN(C(=O)/C=C/c5ccc(Cl)c(Cl)c5)CC4)CC3)c2c1 | 8.34% | 7.25% | 5.15%
O=C(Nc1ccccc1)N(Cc1ccccc1-c1cccc(CNCCc2ccccc2)c1)C1CCN(Cc2ccccc2)CC1 | -1.02% | 0.26% | -0.84%
Nc1ccnc(N2CCC(CCOc3cc(C(F)(F)F)nc4c(C(F)(F)F)cccc34)CC2)c1 | 25.6% | 43.4% | 10.2%
CCC1CN2CCc3c([nH]c4ccccc34)[C@@H]2C[C@@H]1CC1NCCc2cc(OC)c(OC)cc21 (some centres undefined) | -0.82% | -1.25% | -1.42%
O=C(Nc1ccc(Cl)cc1)c1ccc(CN2CCCN(Cc3ccccc3)CC2)cc1 | 1.68% | 3.72% | 1.45%
Cc1ccc(CNC(=N)NC(=O)c2nc(Cl)c(NCc3ccc(Cl)cc3)nc2N)c(C)c1 | -0.6% | 0.67% | 1.11%
CC1CCN(CC[C@H]2CCCN2S(=O)(=O)c2cccc(NC(=O)Nc3ccc(C(F)(F)F)cc3)c2)CC1 | 0.63% | 1.64% | -0.02%
Cc1cc(NC2CCN(Cc3ccccc3)CC2)nc(NCCCCc2ccccc2)n1 | 23.4% | 17.5% | 4.87%
O=C(Nc1ccc(C(=O)OCC2CCCN3CCCCC23)cc1)c1ccc([N+](=O)[O-])cc1 (centres undefined) | -1.57% | 0.57% | 0.99%
CCc1cn2c3c(cc(C(=O)N[C@@H](Cc4ccccc4)[C@H](O)CNCCOC)cc13)N(C)S(=O)(=O)CC2 | 5.11% | 2.43% | 3.91%
COc1ccccc1C1CCN(C2CCC(NC(=O)c3cc4cc(C(C)C)ccc4[nH]3)CC2)CC1 (centres undefined) | -0.19% | 0.03% | 9.55%
NC(=O)c1cc2nc(NC3CCC3)nc(Nc3cccc4[nH]ncc34)c2[nH]1 | -0.69% | -0.16% | -1.17%
O=C(c1ccc(-c2ccc(-c3nc4ccccc4[nH]3)s2)cc1)N1CCCCC1CN1CCC(O)C1 (centres undefined) | 3.07% | 2.95% | 4.01%
C[C@@H](NC(=O)NC(CCN1CCC2(CC1)CN(S(C)(=O)=O)c1ccccc12)c1ccc(Cl)c(Cl)c1)c1ccccc1 (some centres undefined) | 0.39% | 4.43% | -3.56%
COc1ccc2nccc(N3CCC(CCNCc4cc5c(cn4)OCCO5)CC3)c2c1 | 7.15% | 8% | 4.48%
Cc1ccc(-c2ccc(NC(=O)N3CCc4cc(Br)c(N5CCN(C)CC5)cc43)cc2)cn1 | 2.03% | 1.29% | 2.24%
Cc1[nH]c(C)c(-c2ccc(-c3ccc(OCC(F)(F)F)cc3)nc2)c(=O)c1Cl | 5.76% | 4.89% | 6.06%
Cc1cccc2nc(-c3ccc(-c4cccc(NC(=O)Nc5ccc(Cl)cc5)c4)s3)[nH]c12 | 3.96% | 3.55% | 3.01%
CCc1ccc(CN2CCC(NC(=O)c3ccc(-c4ccccc4F)s3)CC2)cc1 | 0.37% | 0.03% | -5.91%

Compound | inhibition [1] | inhibition [2] | inhibition [3]
NC(=O)c1cccc(-n2ccc3cc(CNC4Cc5ccccc5C4)ccc32)c1 | 21.9% | 26.2% | 8.72%
COc1cc2nc(C)nc(Nc3ccc4c(ccn4Cc4ccccc4)c3)c2cc1OC | 5.04% | 5.91% | 5.53%
O=C(Nc1ccc(C(F)(F)F)cc1)Nc1ccccc1N1CCNCC1 | 2.1% | 1.1% | 6.58%
N#Cc1ccc(N(CCOc2ccc(Cl)c(Cl)c2)Cc2ccccc2C(F)(F)F)cc1C(F)(F)F | 2.54% | -0.11% | 0.26%
COCc1ccccc1C(=O)NCCOc1cc(C)cc(C)c1 | -0.29% | 0.17% | -0.46%
N#Cc1ccc(N/C(=N\c2cccc(Cl)c2Cl)NCc2ccc(Cl)cc2Cl)c(O)c1 | 9.71% | 9.71% | 9.16%
CNC(=O)COc1cc(C)c(C2CCN(CCCCNC(=O)c3ccc(-c4ccc(C(F)(F)F)cc4)cc3)CC2)cc1C | 2.41% | 2.32% | 1.85%
CC(C)c1ccc(OCC(O)CN(CCN2CCOCC2)C(=O)Nc2ccc(Br)cc2)cc1 (centres undefined) | 7.44% | 5.63% | 9.58%
COc1ccc(CN(C)CCOc2ccc(NC(=O)c3cccc4c(=O)cc(-c5ccccc5)[nH]c34)cc2)cc1OC | 0.9% | 0.96% | 1.24%
CCN1CCC(N(Cc2ccc(-c3ccc(C(F)(F)F)cc3)cc2)C(=O)Cn2c(CCc3cccc(F)c3F)cc(=O)c3c2CCCC3)CC1 | 0.35% | 0.64% | 0.87%
Cc1ccc(S(=O)(=O)NC2CCN(CCNC(=O)Nc3cc(C)nc4ccccc34)C2)cc1 (centres undefined) | 4.78% | 4.12% | 0.31%
CC(C)CNCc1ccc(-c2cccc(CN(CCCN3CCN(C)CC3)C(=O)/C=C/c3ccccc3)c2)cc1 | 5.83% | 5.21% | 5.27%
Cc1ccc(CNC(=O)[C@H](CCCN)Nc2cc(C)nc(Nc3ccccc3)n2)cc1 | 6.17% | 5.71% | 7.78%
Cc1nc2nc(N)nc(N)c2c(C)c1Cc1cccc(C#N)c1 | 3.44% | 2.87% | 2.88%
CCN1CCN(CC(O)CNC(=O)Nc2ccc(Cl)cc2)CC1 (centres undefined) | 8.67% | 8.82% | 6.63%
CNCCNCc1cccc(-c2cccc(-c3nc4cccc(C)c4[nH]3)c2)c1 | 0.8% | 2.47% | 0.35%
Cc1cccc2nc(-c3cccc(-c4ccc(NC(=O)COc5ccccc5C(N)=O)cc4)c3)[nH]c12 | 4.4% | 4.11% | 5.02%
COc1ccc(CN(C)CCCCc2ccc(NC(=O)COc3cccc4sc5ccccc5c(=O)c34)cc2)cc1OC | 1.62% | -3.06% | 0.59%
Cc1ccc(Nc2nccc(N(C)c3ccc4c(c3)nc(NC(=O)Cc3ccc(Cl)c(Cl)c3)n4C)n2)cc1S(N)(=O)=O | 6.81% | 11.6% | 5.64%
Cc1cc(NCCC(=O)NCCOc2ccccc2)nc(NCCOc2ccccc2)n1 | 3.09% | -0.07% | 0.08%
Cc1nnc2c(NC(=O)NC3CCCC3)cc3cc(-c4ccc(CN(C)C)cc4)ccc3n12 | 0.94% | 1.31% | 0.22%
O=C(Nc1ccc(Br)cc1)Nc1ccc(Cn2ncc(N3CCCNCC3)c(Cl)c2=O)cc1 | -2.08% | 0.01% | 2.81%
COc1ccc2ncc(OC)c(CCN3CC[C@@H](NCc4ccc5c(n4)NC(=O)CS5)[C@H](O)C3)c2n1 | 1.21% | 1.17% | -0.86%
OCC(CO)(CO)NCc1ccc2c3c(cccc13)-c1ccccc1-2 | 12.1% | 14.8% | 8.44%
